Data taken from PMC9911399, “Two distinct binding modes provide the RNA-binding protein RbFox with extraordinary sequence specificity”.
Numbering of substitutions follows the chain as printed; changes in the protein carry UniProt numbers. Whole data set: some 16,000 sequences, median “ka relative to ugcaugu” near 0.096, cut for the highest 2% near 0.35. This excerpt belongs to a sample that is enriched for the highest values.

T1: RBFOX1 RRM RbFoxmut (Fox-RRM*) (Homo sapiens, UniProt Q9NWB1 109-208, R118D;E147R;N151S;E152T)
T1 sequence: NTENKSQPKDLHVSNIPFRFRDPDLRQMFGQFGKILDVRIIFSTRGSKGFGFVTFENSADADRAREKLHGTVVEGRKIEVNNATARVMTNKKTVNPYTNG

B1: CUAUUUC (DNA:RNA)
RNA: GGGAGACCGGAAUUCAGAUUGUCCCUAUUUCUUAAAUCCCGUCGUAGCCACCA
DNA 1: CAATCTGAATTCCGGTCTCCC
DNA 2: TGGTGGCTACGACGGGATT
B2: AGUCAAC (DNA:RNA)
RNA: B1 RNA with C25A, U26G, A27U, U28C, U29A, U30A
DNA 1: CAATCTGAATTCCGGTCTCCC
DNA 2: TGGTGGCTACGACGGGATT
B3: AAUGCAG (DNA:RNA)
RNA: GGGAGACCGGAAUUCAGAUUGUCCAAUGCAGUUAAAUCCCGUCGUAGCCACCA
DNA 1: CAATCTGAATTCCGGTCTCCC
DNA 2: TGGTGGCTACGACGGGATT
B4: GUGCAUA (DNA:RNA)
RNA: B1 RNA with C25G, A27G, U28C, U29A, C31A
DNA 1: CAATCTGAATTCCGGTCTCCC
DNA 2: TGGTGGCTACGACGGGATT
B5: UUGCAUG (DNA:RNA)
RNA: B1 RNA with C25U, A27G, U28C, U29A, C31G
DNA 1: CAATCTGAATTCCGGTCTCCC
DNA 2: TGGTGGCTACGACGGGATT
B6: GUGCAUC (DNA:RNA)
RNA: B1 RNA with C25G, A27G, U28C, U29A
DNA 1: CAATCTGAATTCCGGTCTCCC
DNA 2: TGGTGGCTACGACGGGATT
B7: GUGCAUG (DNA:RNA)
RNA: B1 RNA with C25G, A27G, U28C, U29A, C31G
DNA 1: CAATCTGAATTCCGGTCTCCC
DNA 2: TGGTGGCTACGACGGGATT
B8: UUGCAGA (DNA:RNA)
RNA: B1 RNA with C25U, A27G, U28C, U29A, U30G, C31A
DNA 1: CAATCTGAATTCCGGTCTCCC
DNA 2: TGGTGGCTACGACGGGATT
B9: GCGUGCA (DNA:RNA)
RNA: B1 RNA with C25G, U26C, A27G, U29G, U30C, C31A
DNA 1: CAATCTGAATTCCGGTCTCCC
DNA 2: TGGTGGCTACGACGGGATT
B10: GUGCAGA (DNA:RNA)
RNA: B1 RNA with C25G, A27G, U28C, U29A, U30G, C31A
DNA 1: CAATCTGAATTCCGGTCTCCC
DNA 2: TGGTGGCTACGACGGGATT
B11: UUGCAUC (DNA:RNA)
RNA: B1 RNA with C25U, A27G, U28C, U29A
DNA 1: CAATCTGAATTCCGGTCTCCC
DNA 2: TGGTGGCTACGACGGGATT
B12: GUUCAUC (DNA:RNA)
RNA: B1 RNA with C25G, A27U, U28C, U29A
DNA 1: CAATCTGAATTCCGGTCTCCC
DNA 2: TGGTGGCTACGACGGGATT
B13: UCUUGCA (DNA:RNA)
RNA: B3 RNA with A25U, A26C, G28U, C29G, A30C, G31A
DNA 1: CAATCTGAATTCCGGTCTCCC
DNA 2: TGGTGGCTACGACGGGATT
B14: UUGCGUC (DNA:RNA)
RNA: B1 RNA with C25U, A27G, U28C, U29G
DNA 1: CAATCTGAATTCCGGTCTCCC
DNA 2: TGGTGGCTACGACGGGATT
B15: UUGCAUA (DNA:RNA)
RNA: B1 RNA with C25U, A27G, U28C, U29A, C31A
DNA 1: CAATCTGAATTCCGGTCTCCC
DNA 2: TGGTGGCTACGACGGGATT
B16: ACGUAGU (DNA:RNA)
RNA: B3 RNA with A26C, U27G, G28U, C29A, A30G, G31U
DNA 1: CAATCTGAATTCCGGTCTCCC
DNA 2: TGGTGGCTACGACGGGATT
B17: CAACGCA (DNA:RNA)
RNA: B1 RNA with U26A, U28C, U29G, U30C, C31A
DNA 1: CAATCTGAATTCCGGTCTCCC
DNA 2: TGGTGGCTACGACGGGATT
B18: UGUAUAC (DNA:RNA)
RNA: B3 RNA with A25U, A26G, G28A, C29U, G31C
DNA 1: CAATCTGAATTCCGGTCTCCC
DNA 2: TGGTGGCTACGACGGGATT
B19: UUCCAAG (DNA:RNA)
RNA: B3 RNA with A25U, A26U, U27C, G28C, C29A
DNA 1: CAATCTGAATTCCGGTCTCCC
DNA 2: TGGTGGCTACGACGGGATT
B20: AUCGUGG (DNA:RNA)
RNA: B3 RNA with A26U, U27C, C29U, A30G
DNA 1: CAATCTGAATTCCGGTCTCCC
DNA 2: TGGTGGCTACGACGGGATT
B21: CGUUUCG (DNA:RNA)
RNA: B1 RNA with U26G, A27U, U30C, C31G
DNA 1: CAATCTGAATTCCGGTCTCCC
DNA 2: TGGTGGCTACGACGGGATT
B22: CAAAACG (DNA:RNA)
RNA: B3 RNA with A25C, U27A, G28A, C29A, A30C
DNA 1: CAATCTGAATTCCGGTCTCCC
DNA 2: TGGTGGCTACGACGGGATT
B23: GAGAGGA (DNA:RNA)
RNA: B3 RNA with A25G, U27G, G28A, C29G, A30G, G31A
DNA 1: CAATCTGAATTCCGGTCTCCC
DNA 2: TGGTGGCTACGACGGGATT
B24: CUAUGAG (DNA:RNA)
RNA: B1 RNA with U29G, U30A, C31G
DNA 1: CAATCTGAATTCCGGTCTCCC
DNA 2: TGGTGGCTACGACGGGATT
B25: GGAUGAG (DNA:RNA)
RNA: B3 RNA with A25G, A26G, U27A, G28U, C29G
DNA 1: CAATCTGAATTCCGGTCTCCC
DNA 2: TGGTGGCTACGACGGGATT
B26: GAAUGAG (DNA:RNA)
RNA: B3 RNA with A25G, U27A, G28U, C29G
DNA 1: CAATCTGAATTCCGGTCTCCC
DNA 2: TGGTGGCTACGACGGGATT
B27: CGAUGAG (DNA:RNA)
RNA: B1 RNA with U26G, U29G, U30A, C31G
DNA 1: CAATCTGAATTCCGGTCTCCC
DNA 2: TGGTGGCTACGACGGGATT
B28: GUAUGAG (DNA:RNA)
RNA: B1 RNA with C25G, U29G, U30A, C31G
DNA 1: CAATCTGAATTCCGGTCTCCC
DNA 2: TGGTGGCTACGACGGGATT
B29: GAUUGAG (DNA:RNA)
RNA: B3 RNA with A25G, G28U, C29G
DNA 1: CAATCTGAATTCCGGTCTCCC
DNA 2: TGGTGGCTACGACGGGATT
B30: AUUACUA (DNA:RNA)
RNA: B3 RNA with A26U, G28A, A30U, G31A
DNA 1: CAATCTGAATTCCGGTCTCCC
DNA 2: TGGTGGCTACGACGGGATT
B31: GGCACCG (DNA:RNA)
RNA: B3 RNA with A25G, A26G, U27C, G28A, A30C
DNA 1: CAATCTGAATTCCGGTCTCCC
DNA 2: TGGTGGCTACGACGGGATT
B32: GGCAUUG (DNA:RNA)
RNA: B1 RNA with C25G, U26G, A27C, U28A, C31G
DNA 1: CAATCTGAATTCCGGTCTCCC
DNA 2: TGGTGGCTACGACGGGATT
B33: GGCAUCC (DNA:RNA)
RNA: B1 RNA with C25G, U26G, A27C, U28A, U30C
DNA 1: CAATCTGAATTCCGGTCTCCC
DNA 2: TGGTGGCTACGACGGGATT
B34: GGCAUUC (DNA:RNA)
RNA: B1 RNA with C25G, U26G, A27C, U28A
DNA 1: CAATCTGAATTCCGGTCTCCC
DNA 2: TGGTGGCTACGACGGGATT
B35: GGCAUCG (DNA:RNA)
RNA: B3 RNA with A25G, A26G, U27C, G28A, C29U, A30C
DNA 1: CAATCTGAATTCCGGTCTCCC
DNA 2: TGGTGGCTACGACGGGATT
B36: GUCGGCA (DNA:RNA)
RNA: B3 RNA with A25G, A26U, U27C, C29G, A30C, G31A
DNA 1: CAATCTGAATTCCGGTCTCCC
DNA 2: TGGTGGCTACGACGGGATT

What follows are binders tested against T1, RBFOX1 RRM RbFoxmut (Fox-RRM*) (assay: EMSA; HiTS-Eq, 1 nM pool, 10 min; buffer printed only for the single-RNA assays: 10 mM Tris pH 7.5, 150 mM NaCl, 3.4 mM EDTA, 0.001% NP-40, 30 C). Conditions: tags: His6 N-terminal (pET28a); label: 5' 32P.
Summary of the method: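 Purified RbFox RRM (wild type or mutant) was equilibrated for 10 min in 50 µL with 1 nM of a 5′-radiolabelled pool of RNA with 7 randomized nucleotides, its flanks annealed to DNA oligonucleotides, across increasing protein concentrations. Free RNA was separated by 8% native PAGE, excised, reverse-transcribed, PCR-barcoded and sequenced on an Illumina HiSeq 2500. Relative association constants came from read-count changes of each variant against the control reaction, normalised to the cognate motif.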

**Q.** Which binding signal does the source give for B1 here?
**A.** 0.0582 KA relative to UGCAUGU

**Q.** Which binding signal does the source give for B2 here?
**A.** 0.0571 KA relative to UGCAUGU

**Q.** How did the binding signal turn out when B3 was run?
**A.** 0.103 KA relative to UGCAUGU

**Q.** For B4, which binding signal is on record?
**A.** 0.153 KA relative to UGCAUGU

**Q.** B5 was tested. Which binding signal did it give?
**A.** 0.909 KA relative to UGCAUGU

**Q.** Which binding signal does the source give for B6 here?
**A.** 0.566 KA relative to UGCAUGU

**Q.** For B7, which binding signal is on record?
**A.** 1.39 KA relative to UGCAUGU

**Q.** How did the binding signal turn out when B8 was run?
**A.** 0.108 KA relative to UGCAUGU

**Q.** For B9, which binding signal is on record?
**A.** 0.225 KA relative to UGCAUGU

**Q.** How did the binding signal turn out when B10 was run?
**A.** 0.12 KA relative to UGCAUGU

**Q.** B11 was tested. Which binding signal did it give?
**A.** 0.432 KA relative to UGCAUGU

**Q.** With B12 as the binder, how does the binding signal read?
**A.** 0.0631 KA relative to UGCAUGU

**Q.** B13 was tested. Which binding signal did it give?
**A.** 0.205 KA relative to UGCAUGU

**Q.** How did the binding signal turn out when B14 was run?
**A.** 0.126 KA relative to UGCAUGU

**Q.** B15 was tested. Which binding signal did it give?
**A.** 0.23 KA relative to UGCAUGU

**Q.** B16 was tested. Which binding signal did it give?
**A.** 0.15 KA relative to UGCAUGU

**Q.** With B17 as the binder, how does the binding signal read?
**A.** 0.161 KA relative to UGCAUGU

**Q.** Which binding signal does the source give for B18 here?
**A.** 0.114 KA relative to UGCAUGU

**Q.** With B19 as the binder, how does the binding signal read?
**A.** 0.0952 KA relative to UGCAUGU

**Q.** With B20 as the binder, how does the binding signal read?
**A.** 0.124 KA relative to UGCAUGU

**Q.** Which binding signal does the source give for B21 here?
**A.** 0.17 KA relative to UGCAUGU

**Q.** With B22 as the binder, how does the binding signal read?
**A.** 0.0837 KA relative to UGCAUGU

**Q.** Which binding signal does the source give for B23 here?
**A.** 0.0596 KA relative to UGCAUGU

**Q.** Which binding signal does the source give for B24 here?
**A.** 0.107 KA relative to UGCAUGU

**Q.** How did the binding signal turn out when B25 was run?
**A.** 0.225 KA relative to UGCAUGU

**Q.** With B26 as the binder, how does the binding signal read?
**A.** 0.983 KA relative to UGCAUGU

**Q.** B27 was tested. Which binding signal did it give?
**A.** 0.133 KA relative to UGCAUGU

**Q.** How did the binding signal turn out when B28 was run?
**A.** 0.513 KA relative to UGCAUGU

**Q.** For B29, which binding signal is on record?
**A.** 0.183 KA relative to UGCAUGU

**Q.** Which binding signal does the source give for B30 here?
**A.** 0.129 KA relative to UGCAUGU

**Q.** B31 was tested. Which binding signal did it give?
**A.** 0.132 KA relative to UGCAUGU

**Q.** For B32, which binding signal is on record?
**A.** 0.394 KA relative to UGCAUGU

**Q.** Which binding signal does the source give for B33 here?
**A.** 0.229 KA relative to UGCAUGU

**Q.** B34 was tested. Which binding signal did it give?
**A.** 0.119 KA relative to UGCAUGU

**Q.** For B35, which binding signal is on record?
**A.** 0.467 KA relative to UGCAUGU

**Q.** For B36, which binding signal is on record?
**A.** 0.13 KA relative to UGCAUGU
